These results are taken from PubChem BioAssay AID588473 (Sanford-Burnham Center for Chemical Genomics, 2011).

Among all 350,000 compounds or so, about 1,600 (0.46%) were called active.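 The calls were made as follows: active = activation of at least 50%, plus an integration ratio under a set limit after plate pattern correction; inactive = the rest.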 For the sample, actives were picked, then their nearest neighbours and some compounds at random.

The assay deals with CRF-binding protein / CRF receptor 2 complex (human). The assay is described as follows: activators of CRF-R2 with CRF-BP – cell-based, HEK293, calcium dye fluorescence, uHTS, primary screen (AID 588473).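 Also: plate controls were neutral control wells without compound for no effect and CRF at EC100 for full effect.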 As to conditions: calcium dye fluorescence (FLIPR), at 13.2 µM, stronger effect = higher value, percent of saturating CRF peptide response.
Consider `CCN(C(=O)Cc1nc(N)n[nH]1)C1(C(=O)Nc2ccccc2)CCCCC1`, for which the activation was 1.43% (inactive).
As to `O=C(Nc1cccc2ccccc12)c1onc2c1CCCC2`, the activation was -2.42% (inactive).
To `CCCCN1CCNC1=S` belongs -0.03% (inactive); to `Cc1nn(C(C)(C)C)c(OC(=O)CC(C)C)c1S(=O)(=O)c1ccccc1`, 4.7% (inactive).
To `COc1ccccc1C(=O)Nc1ccccc1C(=O)Nc1ccccc1` belongs 0.57% (inactive); to `CC(C)c1ccc(NC(=O)Cn2ncc3ccccc32)cc1`, -4.37% (inactive).
To `O=C1NC(Nc2nc3ccccc3s2)(C(F)(F)F)C(=O)N1C1CCCCC1` (stereo unspecified) belongs -0.92% (inactive); to `C=CCC1=C/C(=C\c2c(N)n3nc(CC(=O)N4CCOCC4)sc3nc2=O)C=C(OC)C1=O`, 83.2% (active); to `Cc1ccc(CN(C)C[C@@H]2OCc3cnnn3CCCC(=O)N([C@@H](C)CO)C[C@H]2C)cc1`, 0.05% (inactive).
In the case of `COc1ccc(S(=O)(=O)/N=C2\C=C(NS(=O)(=O)c3ccccc3)C(=O)c3ccccc32)cc1`, the activation is -1.4% (inactive).
The figure for `COc1cccc2c1C(=O)c1c(O)c3c(c(O)c1C2=O)CC(O)(C(C)=NNC(=O)c1ccc(Cl)c(Cl)c1)CC3OC1CC(N)C(O)C(C)O1` (stereo unspecified) is 67.3% (active).
To `COc1ccc2c(c1)C(=O)CC(c1ccccc1)O2` (stereo unspecified) belongs -2.49% (inactive); to `Cc1cc(Cl)ccc1C(=O)C1CCCN(C(=O)c2ccc3c(c2)OCO3)C1` (stereo unspecified), -0.83% (inactive); to `C[C@H]1CN([C@@H](C)CO)C(=O)Cc2cc(NC(=O)Cc3ccccc3)ccc2O[C@H]1CN(C)S(=O)(=O)c1cccs1`, 0.76% (inactive).
For the molecule `O=C(NC(=O)N1CCOCC1)c1ccccc1`, the activation is 5.54% (inactive).
The figure for `CCCN(CC(=O)Nc1ccc(C(N)=O)cc1)CC(=O)Nc1ccccc1C` is -1.42% (inactive); for `CCO[C@H]1OC(C(=O)N2CCN(Cc3ccccc3)CC2)=C[C@@H](c2cn(C(C)=O)c3ccccc23)[C@@H]1CCCO` it is -0.99% (inactive); for `COc1ccc(OCCCn2cccc2/C=C2/C(=N)N3OC(C)=CC3=NC2=O)cc1` it is 4.44% (inactive).
With `CC(C)OC(=O)C(C#N)c1nc2ccccc2nc1N1CCN(Cc2ccccc2)CC1` (stereo unspecified), the activation was 4.17% (inactive).
To `CN1C(=O)/C(=C\c2ccc(-c3ccccc3)o2)SC1=S` belongs 177% (active).
The figure for `COc1ccc(-n2c(-c3ccc(Cl)cc3)n[nH]c2=S)c(OC)c1` is -2.26% (inactive).
To `CCOC(=O)CC1C(=O)NCCN1c1nc2c(C)cccn2c(=O)c1/C=C1\SC(=S)N(C(C)CC)C1=O` (stereo unspecified) belongs 177% (active); to `COC(=O)C1=C(C(=O)c2ccc(C)cc2)C(c2ccccc2)n2nnnc2N1` (stereo unspecified), -0.02% (inactive); to `CCOc1ccc(NCCC(=O)c2ccc3c(c2)OCO3)cc1`, -0.43% (inactive).
Regarding `CCCS(=O)(=O)N1CCCC(C(=O)NCCN2CCCCC2C)C1` (stereo unspecified), the activation is 2.69% (inactive).
For the molecule `COc1ccc(C(=O)NC(=S)NNC(=O)c2c(-c3ccccc3)noc2C)cc1`, the activation was 99.3% (active).
As to `O=C(NC(Nc1nc2ccc([N+](=O)[O-])cc2s1)(C(F)(F)F)C(F)(F)F)c1ccccc1`, the activation was 69.9% (active).
The figure for `NC(=O)c1cc(-c2cccnc2)nc2ccc(Br)cc12` is -0.32% (inactive).
As to `COc1cc(CCC(=O)OCC(=O)Nc2cccc(S(N)(=O)=O)c2)cc(OC)c1OC`, the activation is 1.86% (inactive).
Turning to `CCCCN1C(N)=NC[C@@H]1CC1CCCCC1`, the activation was -0.4% (inactive).
To `CC(c1cccnc1)N(CCN(C)C)C(=O)Nc1ccc(Cl)c(Cl)c1` (stereo unspecified) belongs 0.52% (inactive).
To `C=C(C)CSc1nc(N)c2c3c(sc2n1)CCC3` belongs 155% (active); to `CCc1ccccc1N1CN(Cc2ccco2)CNC1=S`, 80.2% (active); to `O=C(COc1ccc(Cl)cc1)NC(=S)Nc1ccccc1N1CCOCC1`, 1.42% (inactive).
As for `CCCCn1c(=S)[nH]c2ncccc2c1=O`, the activation is 2.09% (inactive).
To `CCN(Cc1ccncc1)C(=S)Nc1ccccc1C` belongs -0.24% (inactive); to `O=S(=O)(Nc1ccccc1N1CCOCC1)c1ccc(Cl)s1`, 0.68% (inactive).
In the case of `CCCCN1C(=O)C(CC(=O)NCc2cccs2)CC(C(=O)N2CCOCC2)=C1C` (stereo unspecified), the activation is -1.86% (inactive).
`CCN(CC)C(=O)C1=C(C)N(Cc2ccc(F)cc2)C(=O)C(CC(=O)NCc2cccc3ccccc23)C1` (stereo unspecified): the activation is -1.12% (inactive).
The figure for `COc1ccc(C2CC(c3cccs3)Nc3nnnn32)cc1` (stereo unspecified) is -1.43% (inactive); for `CC1CCN(c2ccc3c(c2)S(=O)(=O)c2cc(C(=O)O)ccc2C3=O)CC1` it is 3.35% (inactive).
